Our source for the Potency values is PubChem BioAssay AID720517 (National Center for Advancing Translational Sciences (NCATS), 2013).

Inconclusive results are not listed. Entries that show only a call come without a potency. The source made the active and inactive calls. Calls come from the whole dose curve; as a rule, active = well fitted activation curve with a large enough effect; inconclusive = small, poorly fitted or top-dose-only effect; inactive = flat fitted curve, though single readings scatter.

This test in a line: qHTS for Inhibitors of Cell Surface uPA Generation: FP59 Counterscreen for Cherry-picked Compounds. The settings on record: FP59 anthrax toxin cytotoxicity counterscreen, cells; series mostly up to 115 µM.
As to `O=C(Nn1cnnc1)c1ccc(Cl)cc1`, the Potency result is “inactive”.

For `Cn1c(CN2CCCC2)nc2cc(NC(=O)COc3ccccc3)ccc21`, the Potency entry was “inactive”.

In the case of `CCc1nccn1CCC(=O)N1CCc2c([nH]c3ccccc23)C1CC(C)C` (centres undefined), the Potency entry was “inactive”.

`O=c1[nH]c2c(s1)C(c1ccc(O)cc1)C1C3CCC(C3)C1S2` (centres undefined): the Potency result is “inactive”.

In the case of `Fc1ccc(NC(=S)N2CCCC(c3ccccc3)=N2)cc1`, the Potency entry is “inactive”.

For `CCCCNC(=O)c1cc2c(-c3ccc(Cl)cc3)nn(C)c2s1`, the Potency entry is “inactive”.

For the compound `CCN(CC)S(=O)(=O)c1cc(NC(=O)COC(=O)C2CCC2)ccc1C`, the Potency result was “inactive”.

Take `Cc1ccc(S(=O)(=O)N2CCC(C(=O)OC(C)C(=O)NC3CCCCC3C)CC2)cc1` (centres undefined): the Potency result is “inactive”.

Regarding `Cc1ccccc1-c1nnc(SCC(=O)NCC2CCCO2)o1` (centres undefined), the Potency result is “inactive”.

For the compound `O=C1N[C@@H](Cc2c[nH]c3ccccc23)C(=O)N[C@H]1Cc1ccccc1`, the Potency result is “inactive”.

With `Cc1ccc(C(O)(COC(=O)C(C)C)COC(=O)C(C)C)c(O)c1`, the Potency entry is “inactive”.

Turning to `COc1ccc(C(CNC(=O)C(C)Oc2ccc(Br)cc2)N2CCCC2)cc1` (centres undefined), the Potency result is “inactive”.

Take `CCOc1cc(/C=N/Nc2cc(C)nc3ccc(C)cc23)ccc1O`: the Potency entry is “inactive”.

For the compound `N#CCCN(C(=O)COC(=O)c1ccc2c(c1)NC(=O)CS2)c1ccc2c(c1)OCCO2`, the Potency entry was “inactive”.

Turning to `Cc1ccc(N2C(=O)c3ccccc3C2(O)c2ccccc2)cc1` (centres undefined), the Potency entry was “inactive”.

On to `O=C(CCS(=O)(=O)c1ccc2c(c1)NC(=O)CS2)NCCc1ccc(Cl)cc1`, for which the Potency result is “inactive”.

For `O=C(O)C(Nc1nc(C(F)(F)F)nc2ccccc12)c1ccccc1` (centres undefined), the Potency result is “inactive”.

For the compound `O=C(C[n+]1ccccc1)Nc1ccccc1C(F)(F)F`, the Potency result was “inactive”.

On to `COc1ccc(CC(=O)OCC(=O)NNC(=O)c2ccccc2)cc1`, for which the Potency entry is “inactive”.

Take `C=CC[n+]1c(/C=C/c2ccc(OC(C)=O)c(OC)c2)ccc2ccccc21`: the Potency result is “inactive”.

For the compound `O=C1[C@H]2[C@@H](c3ccc(F)cc3)N3C(=O)N(c4cccc(Br)c4)C(=O)[C@@]3(Cc3ccc(Cl)cc3)[C@H]2C(=O)N1C1CCCCC1`, the Potency result is “inactive”.

For the compound `Cc1ccc(-n2nc3c(c2NC(=O)c2ccc4c(c2)OCO4)CS(=O)C3)c(C)c1` (centres undefined), the Potency result was “inactive”.

Consider `CCN(CC)S(=O)(=O)c1ccc(C(=O)Nc2cccc(C)c2)cc1`, for which the Potency result was “inactive”.

On to `CCS(=O)(=O)N1CCC(C(=O)NCc2ccc(OC)cc2OC)CC1`, for which the Potency result was “inactive”.

As to `Cc1ccc2sc(NNC(=O)c3ccc4c(c3)OCCO4)nc2c1C`, the Potency result is “inactive”.

Turning to `O=C(NNC(=O)c1cccnc1)c1ccncc1`, the Potency entry was “inactive”.

For the compound `CCOCCOc1cc(NCc2ccccc2)c2ncn(C(C)C)c2c1`, the Potency result was “inactive”.

Regarding `COc1ccc(C2=Nc3ccccc3C2(O)CCN2C(=O)c3ccccc3C2=O)cc1` (centres undefined), the Potency entry is “inactive”.

Take `CCOc1ccc(-n2cnc3scc(-c4ccc(OC)c(OC)c4)c3c2=O)cc1`: the Potency result is “inactive”.

For `CN(CC(=O)NCCCn1ccnc1)S(=O)(=O)c1ccc(Cl)cc1`, the Potency entry was “inactive”.

In the case of `Cc1ccc2nc(Nc3ccc(Cl)cc3)c3nncn3c2c1`, the Potency entry was “inactive”.

As for `COc1cccc(CN(C)C(=O)c2cc(S(=O)(=O)N3CCCC3)ccc2C)c1OC`, the Potency result is “inactive”.

On to `NC(=O)CC(NC(=O)Cc1cccc2ccccc12)c1ccc(N2CCN(c3ccccc3)CC2)c([N+](=O)[O-])c1` (centres undefined), for which the Potency entry is “inactive”.

Consider `CCSC1=NCCN1S(=O)(=O)c1ccc(Cl)cc1`, for which the Potency result was “inactive”.

Turning to `Oc1ccc(/C=N/Nc2cccc(Cl)n2)c(O)c1`, the Potency entry is “inactive”.

For the compound `O=C(Nc1c(C(=O)O)oc2ccc(Br)cc12)c1ccccc1`, the Potency entry is “inactive”.

Consider `Cc1ccc(C)c(N2N=C(C(=O)N(CC(C)C)c3c(N)n(Cc4ccccc4)c(=O)[nH]c3=O)CCC2=O)c1`, for which the Potency entry was “inactive”.

Regarding `CCCS(=O)(=O)c1ccc(COC(=O)Cc2ccc([N+](=O)[O-])cc2)cc1`, the Potency result is “inactive”.

With `Cc1ccccc1N1C(=O)C(Cc2ccc(F)cc2)S/C1=C(\C#N)C(N)=O` (centres undefined), the Potency entry was “inactive”.
